# Measured values from PubChem BioAssay (NCATS).
# Results filed as inconclusive are left out. The source made the active and inactive calls. Calls come from the whole dose curve; as a rule, active = well fitted cell-killing curve with a large enough effect; inconclusive = small, poorly fitted or top-dose-only effect, or effect the other way; inactive = no such curve, though single readings can be large or run the other way.
# Assay: Quantitative High-Throughput drug screen in 47 multiple myeloma cell lines against the NCATS MIPE library collection: MM1S_ATCC cell viability assay (AID 1918980); note: nearly all actives have a fitted effect of over 45% in size
# Details: MM1S myeloma viability, CellTiter-Glo ATP luminescence, 48 h; series mostly up to 45.8 µM; viability (% of control): at the top concentration
# Description: PI: Beverly A. Mock Ph.D.
# Laboratory of Cancer Biology and Genetics,
# Center for Cancer Research, National Cancer Institute,
# National Institute of Health, Bethesda, Maryland
# Drug resistance and disease progression are common in multiple myeloma (MM) patients, underscoring the need for new therapeutic combinations. […] We hypothesized that effective combinations would reduce MYC expression and enhance p16 activity. […] These preclinical data identify potentially useful drug combinations for evaluation in drug-resistant MM and reveal potential mechanisms of combined drug sensitivity.
# Described herein is the primary MIPE qHTS used to cherrypick compounds. Validated compounds were then further tested for potential synergistic activiy.
# [1] Peat TJ, Gaikwad SM, Dubois W, Gyabaah-Kessie N, Zhang S, Gorjifard S, Phyo Z, Andres M, Hughitt VK, Simpson RM, Miller MA, Girvin AT, Taylor A, Williams D, D'Antonio N, Zhang Y, Rajagopalan A, Flietner E, Wilson K, Zhang X, Shinn P, Klumpp-Thomas C, McKnight C, Itkin Z, Chen L, Kazandijian D, Zhang J, Michalowski AM, Simmons JK, Keats J, Thomas CJ, Mock BA. Drug combinations identified by high-throughput screening promote cell cycle transition and upregulate Smad pathways in myeloma. Cancer Lett. 2023 Aug 1;568:216284. doi: 10.1016/j.canlet.2023.216284. Epub 2023 Jun 24. PMID: 37356470; PMCID: PMC10408729.
# SEQUENCE No. (e.g., 1, 2, 3, etc.); […] (e.g., Cells, Incubation, Reagent, etc.); VALUE and DESCRIPTION.
# 1; Cells; 5 uL; white, solid bottom 1536-well Greiner assay plate.
# 2; Compounds; 23 nL; Kalypsis pin tool (Wako USA) equipped with a 1536-well pin head to transfer to the assay plates.
# 3; Incubation; 48 hours; 37C incubation.
# 4; Reagent;5uL; CellTiter Glo (Promega).
# 5; Detector; 425V; Luminescence; Viewlux PerkinElmer.
# NOTES (numbers refer to Sequence numbers above)
# 1. The cell-based screening methods employed in this study were like those previously published. Briefly, the corresponding myeloma cell lines were screened in 1,536-well plates with 500 cells, 5-uL per well for inhibition of cell viability (assessed by measuring ATP levels with CellTiterGlo).
# 2. NCATS MIPE 4.0 library of approved and investigational drugs were added using the Kalypsis pin tool. Wells treated with DMSO only for 100% viability and media only for 0% viability were used as controls.
# 3. The assay plates were covered and incubated for 48 hours in a 37C, 5% CO2 incubator with controlled humidity.
# 4. After 48 hours, CellTilter-GloTM luminescent substrate mix (Promega) reagent was added to the assay plate and plates we incubated for 5 min at room temperature.
# 5. Signal was measured as median relative luminescence units on a ViewLux (PerkinElmer) multiplate reader.
# [1] Heske CM, Davis MI, Baumgart JT, Wilson K, Gormally MV, Chen L, Zhang X, Ceribelli M, Duveau DY, Guha R, Ferrer M, Arnaldez FI, Ji J, Tran HL, Zhang Y, Mendoza A, Helman LJ, Thomas CJ. Matrix Screen Identifies Synergistic Combination of PARP Inhibitors and Nicotinamide Phosphoribosyltransferase (NAMPT) Inhibitors in Ewing Sarcoma. Clin Cancer Res. 2017 Dec 1;23(23):7301-7311. doi: 10.1158/1078-0432.CCR-17-1121. Epub 2017 Sep 12. PMID: 28899971; PMCID: PMC6636827.
# Potency is the fitted concentration of half-maximal effect.
Compound,viability (% of control),Potency
CN[C@H]1[C@@H](O[C@@H]2[C@H](O[C@@H]3[C@@H](O)[C@@H](O)[C@@H](N=C(N)N)[C@@H](O)[C@@H]3N=C(N)N)O[C@H](C)[C@@]2(O)C=O)O[C@@H](CO)[C@@H](O)[C@H]1O,164% [at 15.3 µM] (inactive),–
CC[C@]1(O)C[C@H]2CN(CCC3=c4ccccc4=N[C]3[C@@](C(=O)OC)(c3cc4c(cc3OC)N(C)[C@H]3[C@@](O)(C(N)=O)[C@H](O)[C@]5(CC)C=CCN6CC[C@]43[C@@H]65)C2)C1,–,0.235 µM (active)
c1cc(OCCN2CCCCC2)cc(-c2n[nH]c3ccc(-c4ncn[nH]4)cc23)c1,–,23.5 µM (active)
Cc1cn([C@@H]2C[C@@H](O)[C@H](CO)O2)c(=O)[nH]c1=O,126% (inactive),–
O=C(CO)N1CCC(c2[nH]nc(-c3ccc(Cl)cc3)c2-c2ccncn2)CC1,–,20.9 µM (active)
COc1ccc(CCC(=O)Nc2nc3ccc(Cl)cc3s2)cc1OC,–,13.2 µM (active)
C[C@]12C=CC(=O)C=C1CC[C@@H]1[C@@H]2[C@@H](O)C[C@@]2(C)[C@@H]1CC[C@]2(O)C(=O)CO,–,5.26 µM (active)
CCCCc1ccc(NS(=O)(=O)c2ccc(C)c(C(=O)N3CCN(c4cccc(C)c4C)CC3)c2)cc1,–,14.8 µM (active)
CNC(=O)[C@H](Cc1ccccc1)NC(=O)[C@H](CC(C)C)[C@H](CSc1cccs1)C(=O)NO,–,26.4 µM (active)
CC1=C(CC(=O)O)c2cc(F)ccc2C1=Cc1ccc(S(C)=O)cc1 (stereo not given),–,1.32 µM (active)
C=CC[N+]1([C@H]2C[C@H]3[C@@H]4CC[C@H]5C[C@H](O)[C@@H](N6CCOCC6)C[C@]5(C)[C@@H]4CC[C@]3(C)[C@H]2OC(C)=O)CCCC1,–,18.7 µM (active)
N[C@@H](CC(=O)N1CCn2c(nnc2C(F)(F)F)C1)Cc1cc(F)c(F)cc1F,–,26.4 µM (active)
O=c1[nH]nc(OCCCc2ccc(Cl)cc2)c(NCc2cccnc2)c1Br,–,8.33 µM (active)
CC(NCCc1ccc(O)cc1)C(O)c1ccc(O)cc1 (stereo not given),–,5.9 µM (active)
CC1(C)C(N(O)C(=O)Nc2ccc(Cl)cc2)N(c2ccc(Cl)cc2)C(=O)N1CC(=O)NN=CC=Cc1ccc([N+](=O)[O-])o1 (stereo not given),–,9.35 µM (active)
Cc1cnc(CNC(=O)c2c(=O)c3ccc(N4CCCN(C)CC4)nc3n3c2sc2ccccc23)cn1,–,2.88 µM (active)
CCC[C@H](Nc1nc(-c2ccc(NC(=O)NCC)c(OC)c2)ncc1C)c1cccnc1,–,0.0209 µM (active)
CN1N=C(N)c2cn([C@@H]3O[C@H](COP(=O)(O)O)[C@@H](O)[C@@H]3O)c3ncnc1c23,–,1.18 µM (active)
Oc1cc(O)cc(C=Cc2ccc(O)c(O)c2)c1,–,26.4 µM (active)
Clc1ccc(C2(c3ccc(-c4cn[nH]c4)cc3)CCNCC2)cc1,–,14.8 µM (active)

Compound,viability (% of control),Potency
OCCn1cc(-c2ccc3c(c2)CCC3=NO)c(-c2ccncc2)n1,–,26.4 µM (active)
C#C[C@]1(O)CC[C@H]2[C@H]3CCc4cc(OC)ccc4[C@H]3CC[C@@]21C,–,20.9 µM (active)
Nc1[nH]nc2nnc(-c3c(-c4ccccc4)nn4ccccc34)cc12,–,0.264 µM (active)
OC(c1cc(C(F)(F)F)nc2c(C(F)(F)F)cccc12)C1CCCCN1 (stereo not given),–,20.9 µM (active)
CCOC(=O)[C@H](CCc1ccccc1)N[C@@H](C)C(=O)N1CCCC1C(=O)O (stereo not given in full),–,10.5 µM (active)
CN1CC(=O)NC1=NC(=O)Nc1cccc(Cl)c1,–,26.4 µM (active)
CCC(=C(CC)c1ccc(O)cc1)c1ccc(O)cc1,–,14.8 µM (active)
COc1nc(C)cnc1NS(=O)(=O)c1cccnc1-c1ccc(-c2nnco2)cc1,120% (inactive),–
CN(C)c1nc(Cc2ccc(NC(=O)c3ccc(C(F)(F)F)cc3)cc2)nc(N(C)C)c1CC(=O)O,–,2.96 µM (active)
CON(C)C(=O)N1N=C(c2cc(F)ccc2F)S[C@]1(CCCN)c1ccccc1,51.7% (inactive),–
CC(C)C[C@@H](N)[C@H](O)C(=O)N[C@H](C(=O)N[C@H](C(=O)N[C@@H](CC(=O)O)C(=O)O)C(C)C)C(C)C,–,23.5 µM (active)
CC(=O)NCCC(=O)N[C@@H](CCC(N)=O)C(=O)N[C@@H](CO)C(=O)N[C@@H](CCC(N)=O)C(=O)N[C@@H](CCC(N)=O)C(=O)N[C@H](C(=O)N[C@@H](Cc1ccccc1)C(=O)N[C@]1(C)CCCCCCC=CCCC[C@@](C)(C(=O)N[C@@H](CCC(N)=O)C(=O)N[C@@H](CC(N)=O)C(N)=O)NC(=O)[C@H](CC(C)C)NC(=O)[C@H](CC(C)C)NC(=O)[C@@H](CCCNC(=N)N)NC(=O)[C@H](Cc2c[nH]c3ccccc23)NC(=O)[C@H](CC(C)C)NC(=O)[C@H](CC(N)=O)NC1=O)[C@H](C)O,–,20.9 µM (active)
COc1c(C)c2c(c(O)c1CC=C(C)CCC(=O)O)C(=O)OC2,–,3.72 µM (active)
C[C@H]1[C@H](O)O[C@@H]2O[C@@]3(C)CC[C@@H]4[C@H](C)CC[C@@H]1[C@@]24OO3,–,11.8 µM (active)
CC(=O)OCC(=O)[C@@]1(O)CC[C@H]2[C@@H]3CCC4=CC(=O)C=C[C@]4(C)[C@@H]3[C@@H](O)C[C@@]21C,–,0.118 µM (active)
C[C@]12CCC3=C4CCC(=O)C=C4CC[C@@H]3[C@H]1CC[C@@]2(O)CC#N,111% (inactive),–
O=C(Nc1cccc2c(=O)cc(-c3nn[nH]n3)oc12)c1ccc(OCCCCc2ccccc2)cc1,–,23.5 µM (active)
NS(=O)(=O)c1ccc(Nc2nc(OCC3CCCCC3)c3[nH]cnc3n2)cc1,–,18.7 µM (active)
O=c1[nH]c(=O)n([C@H]2C[C@@H](O)[C@@H](CO)O2)cc1C(F)(F)F,–,10.5 µM (active)
C=C1[C@H](n2cnc3c(=O)[nH]c(N)nc32)C[C@H](O)[C@H]1CO,–,14.8 µM (active)
